Measured values from PubChem BioAssay (NCATS).
Inconclusive results are not listed. Calls of active or inactive are those of the source. Calls follow the shape of the dose curve; as a rule, active = well fitted cell-killing curve with a large enough effect; inconclusive = small, poorly fitted or top-dose-only effect, or effect the other way; inactive = no such curve, though single readings can be large or run the other way.

Columns and labels:
[1] = Quantitative High-Throughput drug screen in 47 multiple myeloma cell lines against the NCATS MIPE library collection: SKMM1_PLB cell viability assay (AID 1919863); conditions: SKMM1 myeloma viability, CellTiter-Glo ATP, 48 h; viability: stronger effect = lower value; also: nearly all actives have a fitted effect of over 35% in size
Outline: (§1)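 Myeloma cells (500/well) treated with MIPE 4.0 compounds for 48 h at 37 °C, 5% CO2. Viability read as ATP via CellTiter-Glo luminescence after 5 min at RT; DMSO-only wells = 100%, media-only = 0% viability.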

[2] = Quantitative High-Throughput drug screen in 47 multiple myeloma cell lines against the NCATS MIPE library collection: XG6_PLB cell viability assay (AID 1919865); also: nearly all actives have a fitted effect of over 40% in size
Outline: as §1

[3] = Quantitative High-Throughput drug screen in 47 multiple myeloma cell lines against the NCATS MIPE library collection: XG1_PLB cell viability assay (AID 1919866); also: nearly all actives have a fitted effect of over 35% in size
Outline: as §1

[4] = Quantitative High-Throughput drug screen in 47 multiple myeloma cell lines against the NCATS MIPE library collection: PCM6_Riken cell viability assay (AID 1919870); also: nearly all actives have a fitted effect of over 30% in size
Outline: as §1

[5] = Quantitative High-Throughput drug screen in 47 multiple myeloma cell lines against the NCATS MIPE library collection: RPMI8226_ATCC cell viability assay (AID 1919871); also: nearly all actives have a fitted effect of over 30% in size
Outline: as §1

[6] = Quantitative High-Throughput drug screen in 47 multiple myeloma cell lines against the NCATS MIPE library collection: OPM2_DSMZ cell viability assay (AID 1919872); also: nearly all actives have a fitted effect of over 30% in size
Outline: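 qHTS of the MIPE 4.0 collection: 500 myeloma cells/well, 48 h drug exposure at 37C in 5% CO2, then CellTiter-Glo for 5 min at room temperature before luminescence reading.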

[7] = Quantitative High-Throughput drug screen in 47 multiple myeloma cell lines against the NCATS MIPE library collection: VP6_DJ cell viability assay (AID 1919867); also: nearly all actives have a fitted effect of over 40% in size
Outline: as §1

[8] = Quantitative High-Throughput drug screen in 47 multiple myeloma cell lines against the NCATS MIPE library collection: PE2_PLB cell viability assay (AID 1919869); also: nearly all actives have a fitted effect of over 35% in size
Outline: as §1

[9] = Quantitative High-Throughput drug screen in 47 multiple myeloma cell lines against the NCATS MIPE library collection: UTMC2_PLB cell viability assay (AID 1919868); conditions: CellTiter-Glo ATP luminescence, 48 h; viability (% of DMSO control): at 45.8 µM (top of the series); also: nearly all actives have a fitted effect of over 55% in size
Outline: as §1

[10] = Quantitative High-Throughput drug screen in 47 multiple myeloma cell lines against the NCATS MIPE library collection: U266_ATCC cell viability assay (AID 1919864); also: nearly all actives have a fitted effect of over 35% in size
Outline: as §1
Potency is read from the fitted curve at half-maximal effect.

CC(=O)Oc1ccccc1C(=O)O
active: Potency [2] 4.69 µM | Potency [3] 5.26 µM | Potency [4] 5.26 µM
inactive: viability [1] 129% | Potency [5] | Potency [6]

COc1ccccc1[C@H](c1cccc2ccccc12)[C@@](C)(C#N)C(=O)N1CCC(c2cccc(C(F)(F)F)c2)CC1
active: Potency [1] 5.9 µM | Potency [2] 4.69 µM | Potency [3] 3.32 µM | Potency [7] 5.26 µM | Potency [8] 5.9 µM | Potency [4] 5.9 µM | Potency [6] 8.33 µM

CN1CCN(CCCN2c3ccccc3Sc3ccc(C(F)(F)F)cc32)CC1
inactive: viability [1] 123% | Potency [6]
active: Potency [2] 1.05 µM | Potency [3] 1.18 µM | Potency [7] 2.09 µM

CC(C)OC(=O)C1=CN(C(=O)c2ccc(F)c(F)c2)CC(C)(C)c2c1[nH]c1ccccc21
inactive: viability [1] 104% | Potency [2] | Potency [3] | Potency [8] | Potency [4] | Potency [5] | Potency [6]
active: Potency [7] 1.87 µM

C[C@]12CC[C@H](O)CC1=CC[C@@H]1[C@H]2CC[C@]2(C)C(c3cccnc3)=CC[C@H]12
inactive: Potency [8] | Potency [5] | Potency [6]
active: Potency [1] 1.82 µM | Potency [2] 3.23 µM | Potency [3] 3.23 µM | Potency [7] 8.12 µM

COc1cccc2cc(-c3nc(C4CCC(C(=O)O)CC4)n4ncnc(N)c34)[nH]c12 (stereo not given)
active: Potency [1] 1.87 µM | Potency [2] 0.418 µM | Potency [3] 0.148 µM | Potency [7] 0.833 µM | Potency [5] 0.59 µM | Potency [6] 2.96 µM

COc1cc2nccc(Oc3ccc(NC(=O)NC4CC4)c(Cl)c3)c2cc1C(N)=O
active: Potency [1] 13.2 µM | Potency [2] 3.32 µM | Potency [3] 18.7 µM | Potency [8] 18.7 µM | Potency [4] 16.6 µM | Potency [5] 20.9 µM | Potency [6] 13.2 µM

CC(C)C[C@H](NC(=O)[C@@H](O)[C@H](N)Cc1ccccc1)C(=O)O
active: Potency [1] 26.4 µM | Potency [2] 20.9 µM | Potency [3] 20.9 µM | Potency [9] 23.5 µM | Potency [8] 26.4 µM | Potency [5] 20.9 µM

O=C(c1cc(Cc2n[nH]c(=O)c3ccccc23)ccc1F)N1CCN(C(=O)C2CC2)CC1
inactive: viability [1] 93.3% | Potency [5] | Potency [6]
active: Potency [2] 13.2 µM | Potency [9] 10.5 µM | Potency [8] 18.7 µM | Potency [4] 11.8 µM

S=C(NCc1ccc2c(c1)OCO2)N1CCN(c2ncnc3c2oc2ccccc23)CC1
active: Potency [10] 12.1 µM | Potency [2] 2.41 µM | Potency [3] 0.96 µM | Potency [7] 0.96 µM | Potency [8] 6.79 µM | Potency [4] 4.81 µM

COc1ccc(COc2cc3oc(=O)c4cc(C(C)O)ccc4c3cc2OC)cc1 (stereo not given)
active: Potency [1] 20.9 µM | Potency [3] 13.2 µM | Potency [7] 14.8 µM | Potency [5] 20.9 µM

O=C(NOC[C@H](O)CO)c1ccc(F)c(F)c1Nc1ccc(I)cc1F
active: Potency [10] 16.6 µM | Potency [2] 0.0074 µM | Potency [3] 0.0296 µM | Potency [7] 0.0372 µM | Potency [8] 0.0662 µM | Potency [5] 0.0296 µM
inactive: Potency [4]

NC(=O)c1ccc(I)c([N+](=O)[O-])c1
inactive: viability [1] 102% | Potency [6]
active: Potency [3] 18.7 µM | Potency [8] 20.9 µM

Nc1ccc(S(=O)(=O)Nc2ccnn2-c2ccccc2)cc1
inactive: viability [1] 145% | Potency [2] | Potency [4] | Potency [5] | Potency [6]

Cc1[nH]c(=O)c(C#N)cc1-c1ccncc1
inactive: viability [1] 106% | Potency [5] | Potency [6]
active: Potency [2] 5.9 µM | Potency [8] 11.8 µM | Potency [4] 7.43 µM

CCN(CC)CCCC(C)Nc1nc(C)cc(Nc2ccc3nc(C)cc(N)c3c2)n1 (stereo not given)
active: Potency [7] 3.72 µM | Potency [8] 10.5 µM
inactive: viability [1] 123% | Potency [5] | Potency [6]

OC(CCN1CCCCC1)(c1ccccc1)C1CC2C=CC1C2 (stereo not given)
inactive: Potency [10] | Potency [2] | Potency [3] | Potency [7] | Potency [6]

N#CC[C@H](C1CCCC1)n1cc(-c2ncnc3[nH]ccc23)cn1
inactive: Potency [5] | Potency [6]
active: Potency [1] 6.62 µM | Potency [9] 9.35 µM

CCCS(=O)(=O)Nc1ccc(F)c(C(=O)c2c[nH]c3ncc(-c4ccc(Cl)cc4)cc23)c1F
active: Potency [10] 5.26 µM | Potency [2] 2.96 µM | Potency [3] 7.43 µM | Potency [7] 18.7 µM | Potency [9] 14.8 µM | Potency [4] 5.26 µM

NCCCC(N)(C(=O)O)C(F)F (stereo not given)
inactive: viability [1] 97% | Potency [3] | Potency [8] | Potency [6]
